tim23-1 inh – growth inhibitors of tim23-1 mutant yeast | inhibition, % at 20 µM | AID 463212 | S. cerevisiae tim23-1 growth, BacTiter-Glo luminescence, 24 h | 330,000 compounds, 1.3% hits;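 active = growth inhibition of the mutant yeast at or above 50%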;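 note: temperature-sensitive mutant grown at 25 °C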
Mot1-301 SUMO – inhibitors of SUMOylation pathway: yeast Mot1-301 growth rescue | S. cerevisiae Mot1-301 growth rescue, ATP luminescence, 38.5C; percent above DMSO median, 100 means doubled | growth rescue, % at 18.8 µM | 320,000 compounds, 1% hits | AID 2716;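 active = every valid replicate shows activation above 250% relative to neutral control wells; inactive = the rest, any valid replicate at or below 250%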
PfHsp90 set2 – growth inhibition of yeast expressing Plasmodium Hsp90; inhibition, % at 9.4 µM; 310,000 compounds, 0.32% hits; S. cerevisiae expressing PfHsp90, BacTiter-Glo ATP, 48 h; yeast lacking PDR1 and PDR3 efflux regulators;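 active = every replicate shows inhibition above about 80%, whatever the replicate mean, limit read from the data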
tim10-1 inh – inhibits growth of tim10-1 mutant yeast; S. cerevisiae tim10-1 ts strain growth, BacTiter-Glo, 24 h; inhibition, % at 20 µM; 330,000 compounds, 2.2% hits;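 active = inhibition of at least 40%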;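 note: mutant grown at 25 °C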
TIM10 inh – inhibits growth of TIM10 yeast strain. inhibition, % at 10 µM. S. cerevisiae TIM10 strain growth, BacTiter-Glo luminescence, 24 h. 330,000 compounds, 1.4% hits;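 active = inhibition of 40% or more at the single tested concentration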;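 note: wild-type TIM10 isogenic control strain grown at permissive 25 °C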
tim10-1 conf – confirmation of tim10-1 mutant yeast growth inhibitors. inhibition, % at 20 µM. 7,400 compounds, 56% hits. AID 463213. S. cerevisiae tim10-1 ts strain growth, BacTiter-Glo, 24 h. shares compounds with tim10-1 inh;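 active = inhibition of yeast growth at or above a set limit in either of two repeat tests at 20 µM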;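 note: tim10-1 mutant grown at permissive 25 °C to find synthetic lethal compounds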
TIM10 conf – confirmation of TIM10 yeast growth inhibitors; shares compounds with TIM10 inh; S. cerevisiae tim10 strain growth, BacTiter-Glo luminescence, 24 h; inhibition, % at 10 µM; 4,600 compounds, 63% hits; AID 463215;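 active = inhibition of yeast growth at or above a set limit in either of two replicates at 10 µM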; note: this counterscreen used the strain with wild-type TIM10
tim23-1 confirm – confirmation of tim23-1 mutant yeast growth inhibitors; shares compounds with tim23-1 inh; S. cerevisiae tim23-1 growth, BacTiter-Glo luminescence, 24 h; inhibition, % at 20 µM; 4,400 compounds, 83% hits;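 active = inhibition above about 39% in either of two replicate wells at 20 µM, limit read from the data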;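 note: temperature-sensitive tim23-1 mutant grown at 25 °C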
Numbers stand for hits; - = inactive; . = no result given. A selection: hits, their analogues and other compounds. The true share with any hit is near 4.4%.

SMILES	tim23-1 inh	Mot1-301 SUMO	PfHsp90 set2	tim10-1 inh	TIM10 inh	tim10-1 conf	TIM10 conf	tim23-1 confirm
O[C@@H]1[C@@H](O)C=C2CCN3Cc4cc5c(cc4[C@H]1C23)OCO5 (some centres undefined)	75.8	-	-	87.7	90.3	83.7	89.3	77.3
COc1ccc(O)c(-c2cc(-c3ccc(F)cc3)n[nH]2)c1	62.8	-	-	49.1	-	-	.	72.4
Cc1ccc(C(=O)Nc2cccc(NC(=O)c3cccs3)c2)c(C)c1	53	-	-	47	-	36	.	50
CCOC(=O)c1sc2nc(C)nc(SC(C)C(=O)N(C)c3ccccc3)c2c1C (centres undefined)	-	-	-	-	-	.	.	.
Cc1[nH]c2ccccc2c1C(=O)CSc1nnc(C2CC2)o1	-	-	-	-	-	.	.	.
CCOC(=O)c1ccc(NC(=S)NC(=O)C2CCCC2)cc1	58	-	-	48	41	36	53	44
Cc1cc(NC(=O)NC(=O)c2ccccc2NC(=O)C(C)N)ccc1Oc1ncc(Br)cn1 (centres undefined)	.	.	-	.	.	.	.	.
Cc1ccc(-c2nnc(N3CCN(C(=O)c4ccco4)CC3)c3ccccc23)cc1	70.5	-	-	61.1	53.1	50.2	-	62.8
O=C(NCCSCc1ccco1)Nc1cc(Cl)cc(Cl)c1	54	-	-	46	-	35	.	56
CCOC(=O)c1c(C)oc2c1C(=O)c1ccccc1C2=O	79	-	-	72	73	74	64	94
CC(OC(=O)c1ccccc1)C(=O)NCc1ccco1 (centres undefined)	-	-	-	-	-	.	.	.
COc1cc(C2C(C#N)=C(N)OC3=C2C(=O)CC(C)(C)C3)cc([N+](=O)[O-])c1O (centres undefined)	-	-	-	-	-	.	.	.
O=C(Nc1nc2c(ccc3ccccc32)s1)c1ccco1	57	-	-	51	66	52	62	75
COc1ccc(N2CCN(C(=O)c3cc(C)oc3C)CC2)cc1	-	-	-	-	-	.	.	.
Cc1cc2nn(-c3cccc4ccccc34)nc2cc1N	-	-	-	-	-	.	.	.
Cc1ccc(C(=O)Nc2nnc(C3CCCCC3)s2)o1	51.9	-	-	46.1	-	35.1	.	44.8
Cc1ccc(S(=O)(=O)NCC(=O)N/N=C/c2ccccc2O)cc1	-	-	-	-	-	.	.	.
CCOC(=O)N1CCN(S(=O)(=O)N2CCCC(C(=O)NCc3ccc(OC)cc3)C2)CC1 (centres undefined)	-	-	-	-	-	.	.	.
COc1ccc(/C(C)=N/NC(=S)NCc2ccco2)cc1	51	-	-	41	-	48	.	54
Cc1oc2c(c1C(=O)c1ccccc1)C(=O)C(=O)c1ccccc1-2	68	-	.	56	51	50	53	67
NC(=O)c1cccc(CS(=O)(=O)c2ccc(Cl)cc2)c1	-	-	-	-	-	.	.	.
C/C(CC(=O)Nc1ccc(N(C)C)cc1)=N\NC(=O)c1cnccn1	-	-	-	-	-	.	.	.
CCC(CC)NC(=O)Nc1cccc(C)c1C	-	-	-	-	-	.	.	.
O=C(Nc1nc2c(s1)CCc1ccccc1-2)c1ccco1	58	.	-	55	41	49	47	61
CCCCOC(=O)c1ccc(NC(C)=O)cc1	-	-	-	-	-	.	.	.
SMILES	tim23-1 inh	Mot1-301 SUMO	PfHsp90 set2	tim10-1 inh	TIM10 inh	tim10-1 conf	TIM10 conf	tim23-1 confirm
CN(C(=O)c1ccc(C#N)cc1)c1nnc(-c2cnccn2)s1	-	-	-	-	-	.	.	.
O=C(NC(=S)NC1CCCc2ccccc21)c1ccco1 (centres undefined)	51.7	-	-	51.4	42.7	41.0	42.6	57.7
COc1ccc(C(C)NC(=O)CC23CC4CC(CC(C4)C2)C3)cc1 (centres undefined)	-	-	-	-	-	.	.	.
COc1ccc(/C=C\c2nc(=O)c3ccccc3o2)cc1	78.0	-	-	54.8	41.9	45.6	34.8	71.3
O=P(OC1CCCCC1)(OC1CCCCC1)C(O)c1ccc(Cl)cc1Cl (centres undefined)	-	-	-	-	-	.	.	.
O=C(O)COc1ccc(/C=N/NC(=O)C(O)(c2ccccc2)c2ccccc2)cc1	-	-	-	-	-	.	.	.
O=C(Nc1ccc(Nc2ccccc2)cc1)c1ccc(Br)o1	52	-	-	41	-	33	.	80
S=c1[nH]nc(-c2ccccc2)n1/N=C/c1cccc(Br)c1	-	-	-	-	-	.	.	.
COC(=O)[C@@H]1[C@@H](C#N)C2(c3ccccc3-c3ccccc32)N(c2ccc(Cl)cc2)N1C#N	58	-	100	50	44	36	-	63
CCCCCCCCCCCCCCCC[n+]1cccc2ccccc21	96	-	106	98	89	98	-	97
O=C(c1cccc([N+](=O)[O-])c1)c1ccc2c(c1)OCCOCCOCCOCCO2	-	-	.	-	-	.	.	.
CCN(Cc1ccccc1)C(c1ccccn1)c1nnnn1C1CCCCC1 (centres undefined)	62	.	-	42	61	51	62	65
Clc1ccc2[nH]c(-c3ccccc3)cc2c1	61.4	-	-	49.9	-	45.0	.	73.2
O=C(NC(=S)Nc1ccccc1Br)C1CCC1	58.1	-	-	40.1	-	-	.	39.6
COc1ccc(/C=N/Nc2cc(N3CCCC3)nc(N3CCCC3)n2)cc1	68	-	-	45	-	-	.	44
O=C(Nc1ccccc1-c1nnc(SCc2ccc(Cl)cc2)o1)c1ccccc1	-	-	-	-	-	.	.	.
CC(=O)Nc1ccc(S(=O)(=O)NN=CCCc2ccccc2)cc1	.	.	-	.	.	.	.	.
COc1ccc(/C(N)=N/OC(=O)c2cc(-c3ccccc3)nc3ccccc23)cc1	79	-	-	67	82	63	75	76
CC(C)Cc1ccc(-c2cc(=O)[nH][nH]2)cc1	53.4	-	-	59.0	-	-	.	43.9
O=C(Sc1cccc2cccnc12)c1ccccc1Br	89	-	-	56	53	72	74	67
CS(=O)(=O)N1CCN(C(=O)Cc2ccc(Br)cc2)CC1	-	-	-	-	-	.	.	.
CCCOc1ccc(C(=O)NNC(=S)NC(=O)c2ccccc2)cc1	-	-	-	-	-	.	.	.
COc1ccc(Cc2nnc(SCC(=O)c3c(N)n(C4CC4)c(=O)[nH]c3=O)o2)cc1	-	-	-	-	-	.	.	.
O=C(c1ccccc1F)N1CCC(O)(c2cccnc2)CC1	-	.	-	-	-	.	.	.
N#C/C(=C\c1ccccc1Br)C(=O)NC1CC1	84	-	-	54	67	60	83	82

Screens as filed in PubChem.
